# Calls of active or inactive are those of the source. Unless noted, no rule for the calls is given here.
# Legend:
# [1] = A549 cell viability effects, profiling panel, calcein-AM fluorescence, 48 h, basal (AID 1162); details: higher = more signal; also: test concentration not given here
# [2] = adipocyte viability effects, profiling panel, cell-based, 3T3-L1 adipocytes, calcein-AM fluorescence, 48 h, basal (AID 1163); details: 3T3-L1 adipocytes viability, higher = more signal; also: test concentration not given here
# [3] = HepG2 cell viability effects, profiling panel, calcein-AM fluorescence, 48 h, basal (AID 1164); details: higher = more signal; also: test concentration not given here
# [4] = MM1S cell viability effects, profiling panel, calcein-AM fluorescence, 48 h, basal (AID 1165); details: higher = more signal;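 also: viability of MM1S multiple myeloma cells under basal unstimulated conditions; test concentration not given here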
# [5] = basal RPMI8226 viability, no added stimulus, profiling panel, cell-based, calcein-AM fluorescence, 48 h, PK04 Diversity Set (AID 1166); details: RPMI8226 myeloma viability, higher = more signal;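 also: cells grown under basal conditions without added stimulus; test concentration not given here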
# [6] = basal HepG2 mitochondrial membrane potential changes, profiling panel, cell-based, JC-1 fluorescence, 24 h, 100 nL compound (AID 1167); details: higher = more signal; also: test concentration not given here
# [7] = basal 3T3-L1 adipocyte mitochondrial potential changes, profiling panel, cell-based, JC-1 fluorescence, 3T3-L1 adipocytes, 24 h, 100 nL compound (AID 1168); details: JC-1 mitochondrial fluorescence, higher = more signal, called active from +8 up or from −8 down; also: test concentration not given here
# [8] = basal RPMI8226 mitochondrial membrane potential changes, profiling panel, cell-based, JC-1 fluorescence, 24 h, 100 nL compound (AID 1169); details: RPMI8226 myeloma, JC-1 mitochondrial potential fluorescence, higher = more signal; also: test concentration not given here
# [9] = basal MM1S mitochondrial membrane potential changes, profiling panel, cell-based, JC-1 fluorescence, 24 h, 100 nL compound (AID 1170); details: higher = more signal; also: test concentration not given here
# [10] = A549 lung cancer cell viability effects, profiling panel, resazurin fluorescence, 24 h, PK04 Diversity Set (AID 1171); details: higher = more signal, called active from +8 up or from −8 down; also: test concentration not given here
# [11] = HepG2 liver cancer cell viability effects, profiling panel, resazurin fluorescence, 24 h, PK04 Diversity Set (AID 1172); details: higher = more signal; also: test concentration not given here
# [12] = basal S. cerevisiae growth modulation, no modifier, primary screen, OD600, strain BY4716, 24 h, basal condition (AID 1173); details: OD600, 24 h, higher = more signal, called active from +8 up or from −8 down
# [13] = MM1S myeloma cell viability, profiling panel, resazurin fluorescence, basal, 24 h, PK04 Diversity Set (AID 1174); details: higher = more signal, called active from +8 up or from −8 down;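 also: MM1S multiple myeloma cell line; test concentration not given here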
# [14] = target: Dihydroorotate dehydrogenase (quinone), mitochondrial (Plasmodium falciparum (isolate 3D7)) (UniProt Q08210); assay: PfDHODH enzyme inhibitors, primary screen, biochemical, C-terminal His tag, absorbance 600 nm (AID 1175); details: DCIP absorbance 600 nm, higher = more signal, called active from +8 up or from −8 down;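 also: recombinant parasite enzyme with a five histidine tag at its C terminus; test concentration not given here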
# Chain of Dihydroorotate dehydrogenase (quinone), mitochondrial (Plasmodium falciparum (isolate 3D7)) (Q08210 whole entry, looked up): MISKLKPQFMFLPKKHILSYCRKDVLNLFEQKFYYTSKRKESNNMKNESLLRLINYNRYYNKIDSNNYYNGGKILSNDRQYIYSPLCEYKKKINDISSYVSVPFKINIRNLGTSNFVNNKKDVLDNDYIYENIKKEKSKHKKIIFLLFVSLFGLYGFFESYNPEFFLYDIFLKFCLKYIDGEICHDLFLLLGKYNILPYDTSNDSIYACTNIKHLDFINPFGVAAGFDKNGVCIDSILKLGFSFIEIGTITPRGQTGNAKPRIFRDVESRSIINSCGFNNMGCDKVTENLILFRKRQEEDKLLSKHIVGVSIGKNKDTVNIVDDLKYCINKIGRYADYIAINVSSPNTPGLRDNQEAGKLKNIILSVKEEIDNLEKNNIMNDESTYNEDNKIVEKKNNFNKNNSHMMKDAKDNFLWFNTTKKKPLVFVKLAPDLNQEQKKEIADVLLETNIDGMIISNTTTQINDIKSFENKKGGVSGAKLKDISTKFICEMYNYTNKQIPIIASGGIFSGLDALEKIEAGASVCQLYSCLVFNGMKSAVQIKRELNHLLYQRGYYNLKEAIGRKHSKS
# [15] = P. aeruginosa biofilm formation inhibitors, primary screen, strain PAO1, LB-PBS medium, absorbance 600 nm (AID 1176); also: test concentration not given here; details: P. aeruginosa PAO1 growth/biofilm, A600, 12 h; higher = more signal
# [16] = S. cerevisiae RM11-1a growth modifiers, primary screen, strain RM11-1a, OD600, basal, 24 h (AID 1177); details: OD600, 24 h, higher = more signal, called active from +8 up or from −8 down;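 also: cultures grown under basal conditions with no added stressor; test concentration not given here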
# [17] = E. coli acrAB mutant growth effects, primary screen, E. coli filamentation inducers, strain DRC39, OD650, 24 h (AID 1178); details: higher = more signal, called active from +8 up or from −8 down;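 also: growth measured as culture turbidity by optical density at 650 nm; test concentration not given here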
# [18] = E. coli acrAB mutant growth effects, primary screen, E. coli filamentation inducers, strain DRC39, OD650, 48 h (AID 1179);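 also: screen aims at cell division blockers that make cells filament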; details: E. coli DRC39 delta-acrAB growth, higher = more signal, called active from +8 up or from −8 down
# [19] = RPMI8226 myeloma cell viability, profiling panel, resazurin fluorescence, basal, 24 h, PK04 Diversity Set (AID 1180); details: higher = more signal;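 also: RPMI8826 multiple myeloma cell line at 5000 cells per well; test concentration not given here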
# [20] = target: E3 ubiquitin-protein ligase XIAP (Homo sapiens) (UniProt P98170); assay: XIAP binders, primary screen, biophysical, small-molecule microarray, fluorescence 635 nm (AID 1181); details: small-molecule microarray binding, higher = more signal;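 also: score merges 667 nm emission and signal to noise over triplicate slides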
# Chain of E3 ubiquitin-protein ligase XIAP (Homo sapiens) (P98170 whole entry, looked up): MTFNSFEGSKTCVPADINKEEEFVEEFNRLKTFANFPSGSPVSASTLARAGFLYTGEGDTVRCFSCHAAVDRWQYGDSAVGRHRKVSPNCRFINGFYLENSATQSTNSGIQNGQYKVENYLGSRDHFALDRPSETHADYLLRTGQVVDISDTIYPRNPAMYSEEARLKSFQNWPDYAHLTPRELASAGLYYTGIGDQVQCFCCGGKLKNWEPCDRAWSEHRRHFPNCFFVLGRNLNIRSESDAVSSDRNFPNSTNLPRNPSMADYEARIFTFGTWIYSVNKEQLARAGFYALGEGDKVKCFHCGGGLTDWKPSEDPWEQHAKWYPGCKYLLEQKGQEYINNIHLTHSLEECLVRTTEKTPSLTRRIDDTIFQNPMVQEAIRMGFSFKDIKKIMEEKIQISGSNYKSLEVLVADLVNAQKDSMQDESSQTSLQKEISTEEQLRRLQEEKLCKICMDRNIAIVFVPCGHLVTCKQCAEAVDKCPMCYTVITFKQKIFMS
SMILES,z-score [1],z-score [2],z-score [3],z-score [4],z-score [5],z-score [6],z-score [7],z-score [8],z-score [9],z-score [10],z-score [11],z-score [12],z-score [13],composite z-score [14],z-score [15],z-score [16],z-score [17],z-score [18],z-score [19],composite z-score [20]
C=C[C@@H](COC(C)=O)N(Cc1ccc([N+](=O)[O-])cc1)S(=O)(=O)c1ccc(Br)cc1,1.97,-0.306,0.452,1.3,0.647,0.64,0.0569 (inactive),0.667,0.198,2.05 (inactive),0.835,-0.367 (inactive),0.417 (inactive),-1.01 (inactive),-0.801 (inactive),1.19 (inactive),1.01 (inactive),0.469 (inactive),1.49,0.0345
CC(C)N1CC=CC23O[C@@H]4C=CCOC(=O)[C@@H]4[C@H]2C(=O)N(CCO)[C@@H]3C1=O (stereo not given in full),-0.237,0.253,-0.166,1.07,-0.761,-0.38,0.0611 (inactive),0.223,-0.797,0.336 (inactive),0.545,0.684 (inactive),0.813 (inactive),-1.12 (inactive),0.0683 (inactive),0.445 (inactive),0.173 (inactive),0.0539 (inactive),0.393,0.0368
CC(C)C[C@@H]1NC(=O)[C@H]2C[C@@H](C(=O)NCCCCCCNC(=O)CS)[C@@H](c3cccc(OCCO)c3)N2C1=O,0.0674,0.466,0.696,0.118,-0.0467,-0.569,0.844 (inactive),-0.404,-0.343,0.0056 (inactive),0.808,-0.632 (inactive),0.259 (inactive),-0.625 (inactive),-0.145 (inactive),0.652 (inactive),0.941 (inactive),1.08 (inactive),-0.258,0.356
CS(=O)(=O)CCOC(=O)C1=CC(CCCO)=CC(c2cccs2)N(Cc2cc3c(cc2Br)OCO3)C=C1C(=O)OCCS(C)(=O)=O (stereo not given),1.55,0.46,0.392,-0.121,0.377,1.09,0.252 (inactive),-0.308,-0.579,0.885 (inactive),1.13,-2.65 (inactive),0.209 (inactive),0.359 (inactive),0.142 (inactive),0.379 (inactive),0.571 (inactive),0.503 (inactive),0.0578,0.122
CCCCC=C[C@@H](NC(=O)c1cccs1)c1ccccc1,-2.03,-0.906,-1.92,-1.66,-4.69,-0.503,0.482 (inactive),-0.817,-1.73,-1.49 (inactive),0.327,0.822 (inactive),-0.321 (inactive),0.0375 (inactive),0.191 (inactive),1 (inactive),0.659 (inactive),0.955 (inactive),-1.95,-0.0426
CC(C)Cc1ccc(CN2CC[C@@H](NS(=O)(=O)c3ccccc3)C2)cc1,-0.977,-0.568,-1.63,-3.18,-3.72,-1.13,0.787 (inactive),-0.414,-2.29,-0.235 (inactive),-0.788,-14.2 (active),-1.73 (inactive),-0.371 (inactive),-0.0126 (inactive),-1.21 (inactive),-20.5 (active),-19.9 (active),-1.03,-0.178
CN1C(=O)C2C(C1=O)C1C=C(CCCO)C2C(c2cccs2)N1C (stereo not given),0.0141,-0.388,0.174,1.59,0.664,0.699,0.617 (inactive),0.257,-0.852,-0.396 (inactive),-0.341,-0.37 (inactive),-0.739 (inactive),-1.36 (inactive),-0.146 (inactive),0.185 (inactive),0.469 (inactive),0.742 (inactive),-0.626,-0.412
C=C(C(=O)CC[C@H](OC(C)=O)c1ccc(OCCO)cc1)C(C)C,-0.809,-0.38,-1.22,-0.984,-1.73,-1.05,-0.00642 (inactive),0.364,0.19,-0.358 (inactive),0.163,-16.2 (active),0.192 (inactive),-8.01 (active),-1.21 (inactive),-21.4 (active),-0.135 (inactive),0.204 (inactive),-0.349,-0.177
O=C1O[C@@H](c2ccccc2)[C@@H](c2ccccc2)N2[C@@H](c3ccc(O)cc3)[C@]3(C(=O)Nc4ccc(C#CC5(O)CCCCCC5)cc43)[C@@H](C(=O)N3CCCCCCC3)[C@H]12,0.476,0.49,1.04,0.0939,-1.34,-1.36,0.076 (inactive),-0.764,-0.664,-0.314 (inactive),0.366,-0.479 (inactive),-0.895 (inactive),0.916 (inactive),1.89 (inactive),0.141 (inactive),-0.284 (inactive),0.38 (inactive),-0.884,0.479
C[C@]1(C(=O)NCc2ccccc2)c2ccccc2C(=O)N(Cc2cc(F)cc(C(F)(F)F)c2)[C@H]1c1ccc(CO)cc1,0.179,-0.628,1.11,0.304,0.411,2.16,0.41 (inactive),0.714,-0.765,-0.375 (inactive),-0.555,-0.276 (inactive),-0.179 (inactive),0.225 (inactive),0.155 (inactive),0.179 (inactive),1.2 (inactive),1.6 (inactive),0.0748,0.0256
CS(=O)(=O)CCOC(=O)C1=CC(c2ccc(CO)cc2)=CC(C2CC2)N(Cc2cc3c(cc2Br)OCO3)C=C1C(=O)OCCS(C)(=O)=O (stereo not given),-0.261,-0.14,1.04,-2.68,-2.41,2.99,0.253 (inactive),-0.787,-1.8,-1.14 (inactive),-0.311,-4.92 (inactive),-2.7 (inactive),-0.735 (inactive),0.613 (inactive),0.478 (inactive),0.537 (inactive),-0.75 (inactive),-2.19,0.14
CCOC(=O)C1=C[C@@H](C(C)C)N(S(=O)(=O)c2ccc(C)cc2)[C@H]1c1ccc(C(C)C)cc1,0.012,0.256,-0.493,-0.955,-2.18,7.47,-0.0264 (inactive),-0.0684,-0.776,3.1 (inactive),0.346,1.05 (inactive),0.52 (inactive),-1.11 (inactive),-0.281 (inactive),0.55 (inactive),-0.558 (inactive),0.399 (inactive),0.548,-0.192
COc1ccc([Si](C)(C)[C@H]2[C@H](CCn3cc(CCO)nn3)O[C@@]3(C(=O)N(Cc4ccc(N5CCOC5=O)cc4)c4ccccc43)[C@@H]2C)cc1,0.252,0.469,0.161,-3.07,-2.73,0.484,0.854 (inactive),-0.911,-1.33,-1.75 (inactive),-0.909,0.93 (inactive),-2.57 (inactive),0.604 (inactive),0.802 (inactive),1.22 (inactive),0.864 (inactive),0.562 (inactive),-2.01,0.339
CC=CC(O)C1C=CC2C(=O)N(c3ccccc3)C(=O)C2N1Nc1ccc(C(C)C)cc1 (stereo not given),0.0409,0.146,0.645,-0.0872,-0.849,-1.09,-1.32 (inactive),-0.467,-1.08,-1.65 (inactive),-1.76,0.474 (inactive),-0.785 (inactive),0.784 (inactive),0.518 (inactive),1.11 (inactive),-0.457 (inactive),-1.02 (inactive),-0.863,0.384
CN(C)CCCCNC(=O)[C@H]1C[C@H]2C(=O)N[C@@H](Cc3ccccc3)C(=O)N2[C@H]1c1ccc(O)cc1,-0.451,0.7,-0.98,-0.417,0.287,-0.77,-0.248 (inactive),-0.136,-0.149,-0.1 (inactive),-0.0562,-0.5 (inactive),-0.0866 (inactive),-16.7 (active),2.86 (inactive),0.466 (inactive),-0.539 (inactive),-0.855 (inactive),-0.0845,0.0256
COCCOC(=O)N1C(=O)[C@@]2(c3cc(C#CCC(C(=O)OC)C(=O)OC)ccc31)[C@H](C(=O)N1CCCCCCC1)[C@H]1C(=O)O[C@H](c3ccccc3)[C@H](c3ccccc3)N1[C@@H]2c1ccc(OCCO)cc1,0.855,1.27,1.19,-0.38,0.185,0.322,-5 (inactive),-0.812,-1.41,1.33 (inactive),2.14,0.905 (inactive),0.281 (inactive),-0.352 (inactive),1.3 (inactive),2.41 (inactive),0.027 (inactive),0.271 (inactive),0.437,0.611
Cc1ccc(S[C@]2(C(=O)NC3CC3)CC(=O)N(Cc3ccccc3)[C@@H]2c2ccc(CO)cc2)cc1,1.29,-0.119,-0.12,-0.0947,0.181,-0.439,-0.199 (inactive),1.07,-0.452,0.846 (inactive),-0.177,-1.71 (inactive),0.262 (inactive),-0.867 (inactive),0.196 (inactive),-0.5 (inactive),0.354 (inactive),-0.255 (inactive),0.35,0.0424
O=C1C2C=CC(C(O)c3cccs3)N(Nc3ccccc3F)C2C(=O)N1c1ccccc1 (stereo not given),-0.543,0.289,-0.901,0.46,0.167,-0.686,0.321 (inactive),0.635,-0.947,0.433 (inactive),1.21,-1.3 (inactive),0.982 (inactive),0.609 (inactive),0.574 (inactive),-0.24 (inactive),-0.0052 (inactive),1.05 (inactive),0.562,0.33

# Source: PubChem BioAssay
